The campaign covered roughly 220,000 compounds. About 16,000 (7.3%) were called active. Entries that show only a call come without a potency. Inconclusive results (about 25%) are left out. Calls follow the shape of the dose curve; as a rule, active = well fitted inhibition curve with a large enough effect (not every such curve was filed as active); inconclusive = small, poorly fitted or top-dose-only effect, or another doubt; inactive = no such curve, though single readings can be large or run the other way. For the sample, actives were picked, then their nearest neighbours and some compounds at random.
Each compound was assayed against Aldehyde dehydrogenase 1A1 (Homo sapiens) (UniProt P00352) (assay: qHTS Assay for Inhibitors of Aldehyde Dehydrogenase 1 (ALDH1A1)). Conditions: Purified ALDH1A1, NADH fluorescence, propionaldehyde substrate; series mostly up to 75.3 µM.
Chain of Aldehyde dehydrogenase 1A1 (Homo sapiens) (P00352 whole entry, looked up): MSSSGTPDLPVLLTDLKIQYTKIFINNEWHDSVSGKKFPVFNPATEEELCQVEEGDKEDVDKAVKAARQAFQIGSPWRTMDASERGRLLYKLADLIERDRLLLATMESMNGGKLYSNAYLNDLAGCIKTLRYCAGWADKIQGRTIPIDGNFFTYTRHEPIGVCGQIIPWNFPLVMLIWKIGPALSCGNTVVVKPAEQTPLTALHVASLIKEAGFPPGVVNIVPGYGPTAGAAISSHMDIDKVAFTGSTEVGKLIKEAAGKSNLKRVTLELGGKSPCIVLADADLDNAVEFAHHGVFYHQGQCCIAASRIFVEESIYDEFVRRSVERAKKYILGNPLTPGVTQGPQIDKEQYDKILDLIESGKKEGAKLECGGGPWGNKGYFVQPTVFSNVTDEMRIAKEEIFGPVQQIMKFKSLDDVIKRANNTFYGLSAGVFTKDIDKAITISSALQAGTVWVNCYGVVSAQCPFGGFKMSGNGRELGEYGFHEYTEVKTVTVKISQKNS
`COc1cccc(NC(=O)CC2C(=O)NCCN2C(=S)Nc2ccc(F)cc2)c1` (stereo not drawn) was tested, and the Potency was “inactive”. In the case of `O=C(NC1CC1)c1ccc(-c2ccccc2)cc1`, the Potency is reported as “inactive”. `Cc1nc2nc[nH]n2c(=O)c1C/C=C/c1ccccc1` was tested, and the Potency was “inactive”. `O=C(NN1C(=O)C2C3C=CC(C3)C2C1=O)c1ccco1` (stereo not drawn) was tested, and the Potency was “inactive”. For `CN(C)CCOc1ccc(Cl)cc1C(C)(C)C`, the Potency was “inactive”. For `COc1ccc(NC(=O)COC(=O)CNC(=O)C2CCCCC2)cc1`, the Potency was “inactive”. `O=C(O)/C=C/c1ccc(OCCCF)cc1` was tested, and the Potency was “inactive”. For `O=C(O)/C=C/C(=O)NNc1ccc([N+](=O)[O-])cc1`, the Potency was 14.1 µM (active). `CCc1ccnc(NS(=O)(=O)c2ccc3c(c2)OCCO3)c1` was tested, and the Potency was “inactive”. In the case of `OCCC1CN(Cc2ccc3nsnc3c2)CCN1C1CCCCC1` (stereo not drawn), the Potency is reported as “inactive”. For `COc1ccc(C2CC(c3cccs3)Nc3nnnn32)cc1` (stereo not drawn), the Potency was “inactive”. In the case of `CCOc1ccc(-n2c(O)c(/C=N/Nc3nc(C)cc(C)n3)c3ccccc3c2=O)cc1`, the Potency is reported as 5.01 µM (active). With `CC(C)C(=O)Nc1nnc(Sc2ccc(N(C)C)cc2)s1` the Potency was 25.1 µM (active). `COc1ccc(C(=O)NCC(=O)N/N=C/c2ccc([N+](=O)[O-])s2)cc1OC` was tested, and the Potency was “inactive”. `O=C(COc1ccc2c(C(F)(F)F)cc(=O)oc2c1)Nc1ccc2c(c1)OCCO2` was tested, and the Potency was “inactive”. With `Cc1cccc(-n2c(N)c(C(=O)N3CCN(C)CC3)sc2=S)c1` the Potency was 22.4 µM (active). `N#Cc1ccc(C(c2nnnn2CCc2ccccc2)N2CCCCCC2)cc1` (stereo not drawn) was tested, and the Potency was “inactive”. For `Cc1ccc(N=Nc2c(C)[nH]n(-c3ccccc3)c2=O)cc1`, the Potency was “inactive”. With `O=C(OCC(=O)N1CCN(C(=O)c2ccco2)CC1)c1ccccc1Cc1ccccc1` the Potency was “inactive”. `O=C(CC1NCCNC1=O)Nc1ccc(Oc2ccccc2)cc1` (stereo not drawn) was tested, and the Potency was 20 µM (active). `Cc1ccc(S(=O)(=O)NCCC(c2ccccc2)c2ccccc2)cc1C(=O)O` was tested, and the Potency was “inactive”. In the case of `CCN(CC(=O)Nc1ccc(Cl)c(S(=O)(=O)N(C)C)c1)Cc1nc2ccccc2c(=O)[nH]1`, the Potency is reported as 25.1 µM (active). With `CC(C)(C)c1ccc(/C=C2\SC(=O)N=C2N)cc1` the Potency was “inactive”. For `Cc1ccc(CN2CCN(Cc3ccc4ncccc4c3)CC2CCO)cc1` (stereo not drawn), the Potency was “inactive”. For `CC1Cc2ccccc2N1C(=O)CSc1nc2ccccc2o1` (stereo not drawn), the Potency was “inactive”. `C[C@@H](C(=O)N1CCNCC1)n1cc(CCC(=O)O)nn1` was tested, and the Potency was “inactive”. With `CCCCC/C=C\C/C=C\CCCCCCCCCC(N)=O` the Potency was “inactive”. In the case of `CSc1ccccc1NC(=O)CN(C)CC(=O)Nc1ccc(Cl)cc1[N+](=O)[O-]`, the Potency is reported as “inactive”. For `COc1ccc(/C(C)=N/NC(=O)CCC(=O)Nc2ccc(Cl)cc2Cl)c(OC)c1`, the Potency was “inactive”. `COCc1ccc(C(=O)N2CCc3c([nH]c4ccccc34)C2c2ccccn2)s1` (stereo not drawn) was tested, and the Potency was “inactive”. In the case of `O=P(O)(CN1CCCCCC1)C1Cc2ccccc2C1`, the Potency is reported as “inactive”. In the case of `C/C(N)=C(/C#N)C(=O)COC(=O)C1CCN(C(=O)c2ccc(Cl)cc2)CC1`, the Potency is reported as “inactive”. In the case of `CCN(CC)CCN(C(=O)c1cccc([N+](=O)[O-])c1)c1nc2ccc(OC)cc2s1`, the Potency is reported as “inactive”. In the case of `N#Cc1c2c(c(-c3ccccc3)[nH]c1=O)CCCC2`, the Potency is reported as “inactive”. `Cc1cc2c(cc1C)[n+](C)cn2CC(O)COCC1CC=CCC1` (stereo not drawn) was tested, and the Potency was “inactive”. For `COc1ccc(-n2nnnc2SCC(=O)NCc2cccs2)cc1`, the Potency was “inactive”. In the case of `CCOc1ccc(C(=O)Nc2cccc(SC)c2)cc1`, the Potency is reported as “inactive”. With `Cc1cccc(C2c3[nH]c4ccccc4c3CCN2C(=O)c2cc(-c3cccn3C)n[nH]2)n1` (stereo not drawn) the Potency was “inactive”. `CCOC(=O)NC(=O)C(=CNc1cccc(OC)c1)C(=O)NC(=O)OCC` was tested, and the Potency was “inactive”. With `CCOc1c2ccc(C(=O)NCc3ccc(OC(F)(F)F)cc3)cc2nn1C` the Potency was 3.16 µM (active). In the case of `COc1cccc(-n2c(Cc3cc(=O)[nH]c(=O)[nH]3)nnc2SCC(=O)Nc2ccccc2)c1`, the Potency is reported as “inactive”. `CCCCOc1ccc(C(=O)N/C(=C/C=C/c2ccccc2)C(=O)N2CCOCC2)cc1` was tested, and the Potency was 25.1 µM (active). In the case of `O=C1N=C2SCCN2/C1=C\c1c(Cl)cccc1Cl`, the Potency is reported as “inactive”. `CCOC(=O)N1CCN(C(c2cccnc2)c2ccc3cccnc3c2O)CC1` (stereo not drawn) was tested, and the Potency was 1.58 µM (active). With `CCCOCC(O)CC(CC)C(=O)NNC(=S)Nc1ccccc1` (stereo not drawn) the Potency was “inactive”. For `COC(=O)c1ccc(/C=N/OCC(=O)Nc2cc(F)ccc2F)cc1`, the Potency was “inactive”. With `COc1ccc2nc(Nc3nc(-c4ccncc4)cs3)sc2c1` the Potency was “inactive”. For `Cc1ccc(S(=O)(=O)N2CCN(C(=O)c3cccs3)CC2)cc1`, the Potency was “inactive”. `CCC(C(=O)OCC(=O)Nc1ccccc1-c1ccccc1)c1ccccc1` (stereo not drawn) was tested, and the Potency was “inactive”. In the case of `Cc1ccnc(NC(=O)Cn2ccc([N+](=O)[O-])n2)c1`, the Potency is reported as “inactive”. For `O=C1NC(c2ccc(-c3ccccc3[N+](=O)[O-])o2)C(C(=O)c2ccc(Cl)cc2)C(O)(C(F)(F)F)N1` (stereo not drawn), the Potency was 20 µM (active). With `COc1ccc(CN2C(=O)CC(Cc3ccc(C)cc3)C2=O)cc1OC` (stereo not drawn) the Potency was “inactive”. In the case of `Cc1cc([N+](=O)[O-])nn1CCCC(=O)Nc1cccnc1Cl`, the Potency is reported as “inactive”. In the case of `CCN(C(=O)CSc1nc2ccccc2n1CC)C1CCS(=O)(=O)C1` (stereo not drawn), the Potency is reported as “inactive”. In the case of `CCOc1ccc(CN2CCN(Cc3ccc(C)o3)CC2CCO)cc1` (stereo not drawn), the Potency is reported as “inactive”. With `O=C(Nc1nc(-c2ccncc2)cs1)C1COc2ccccc2O1` (stereo not drawn) the Potency was 3.55 µM (active). `COc1ccc(OCC(=O)N2CCOCC2)cc1` was tested, and the Potency was “inactive”. With `Cc1nc(Nc2ccc(S(=O)(=O)N3CCCC3)cc2)c2nnn(Cc3ccccc3)c2n1` the Potency was “inactive”. For `CCSc1nc(C)c(CCOc2cccc(C)c2)c(=O)[nH]1`, the Potency was “inactive”. `Cn1ncc(N2CCN(S(=O)(=O)c3ccc(Br)cc3)CC2)c(Cl)c1=O` was tested, and the Potency was “inactive”. In the case of `COc1ccc(CNC(=O)CN2CCC(n3nnc4cc(F)ccc43)CC2)cc1`, the Potency is reported as “inactive”. In the case of `CSc1c(SCc2ccccc2)cnn(Cc2ccccc2)c1=O`, the Potency is reported as 11.2 µM (active). `COC(=O)c1cccc([N+](=O)[O-])c1CS(=O)(=O)c1ccc(C)cc1` was tested, and the Potency was “inactive”. With `CC(=O)Cc1nsc(NC(=O)c2ccc(Cl)cc2Cl)n1` the Potency was “inactive”. In the case of `CC1=C(C(=O)Nc2ccc(Cl)cc2)C(c2ccco2)NC(=O)N1` (stereo not drawn), the Potency is reported as “inactive”. In the case of `COc1ccccc1CNC(=O)c1cc(=O)c2ccccc2o1`, the Potency is reported as “inactive”. For `O=C(Cc1ccc(-c2ccccc2)cc1)NC(c1ccccc1)c1ccccc1`, the Potency was 10 µM (active). For `COc1ccccc1NC(=O)CSc1nnc(Cc2cccn2C)n1-c1ccc(F)cc1`, the Potency was 17.8 µM (active).

Source: PubChem BioAssay AID1030 (National Center for Advancing Translational Sciences (NCATS), 2008)
Potency is read from the fitted curve at half-maximal effect.
